Data: PubChem BioAssay (NCI)
Compounds without any hit were thinned out: in the full panel of roughly 83,000, 20% have a hit.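 Plates (96-well) were seeded with cells, treated with compound at one concentration, and incubated for 48 hours before percent growth was determined.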 Active and inactive are the calls of the source. Rule for the calls: active = growth percent below 10; inactive = the rest.

What follows are compounds tested on MDA-MB-468 breast (assay: NCI-60 one-dose screen, 48 h (100 = growth as untreated, 0 = no growth, -100 = all killed)). Details: 10 µM unless noted.
In the case of `Cc1ccc(N2CCN(C3=C(Cl)C(=O)c4ncccc4C3=O)CC2)cc1`, the growth is reported as -63.9% (active). For `O=C(CCN1CCCC1)Nc1ccc2c(Nc3ccc(Br)cc3)c3ccccc3nc2c1`, the growth was 39.5% (inactive). With `O=C(/C=C/c1ccccc1)c1ccc2ccccc2c1` the growth was 47.8% (inactive). `CC(=O)OC1CC2CCC1(C)C2(C)C` (centres undefined) was tested, and the growth was 103% (inactive). In the case of `COc1ccc(-c2nn(-c3cccc(Cl)c3)cc2-c2cc(-c3cccs3)[nH]c(=S)n2)cc1`, the growth is reported as 67.8% (inactive). In the case of `Cc1ccc(-c2nc3ccccn3c2/C=C2/C(=O)Nc3cc(Cl)ccc32)cc1`, the growth is reported as 67% (inactive). `Cn1cccc1C(=O)C1C(c2cccc([N+](=O)[O-])c2)C2C3CCCCC3CN2C12C(=O)Nc1ccc(Cl)cc12` (centres undefined) was tested, and the growth was 32% (inactive). `COc1cc(C)c(C2C(C#N)=C(N)Oc3n[nH]c(-c4cccs4)c32)cc1C(C)C` (centres undefined) was tested, and the growth was 101% (inactive). For `COc1ccc(-n2c(C(O)c3ccccc3)nn(CN3CCOCC3)c2=S)cc1` (centres undefined), the growth was 97.5% (inactive). In the case of `COc1ccc(-c2ccc(C)n2-c2ccc(-c3nc4cc(Cl)ccc4s3)cc2)cc1`, the growth is reported as -30.7% (active). In the case of `COc1ccc(-c2[nH]ncc2-c2cc3c(c(OC)c2)OCC(=O)N3)cc1`, the growth is reported as -6.47% (active). In the case of `C[C@@H](Nc1cc(F)cc(F)c1)c1cc(C(=O)N(C)C)cc2c(=O)cc(N3CCOCC3)oc12`, the growth is reported as 12.6% (inactive). With `Cc1ccc(C(=O)/C(=C\c2ccc([N+](=O)[O-])cc2)S(=O)Cc2ccc(Cl)cc2)cc1` (centres undefined) the growth was 24.3% (inactive). With `NS(=O)(=O)c1ccc(CCN2C(=O)c3cc(Cl)c(Cl)cc3C2=O)cc1` the growth was 119% (inactive).
